Results reported in ChEMBL document CHEMBL3988442, “University of Dundee, Small-Polar-MMV Screening Library” (2021).
In all, about 69,000 compounds went through this assay and about 420 (0.61%) showed an effect of 50% or more. Only a selection was taken, and strong results are over-represented in it overall.

target: T1, Histidine--tRNA ligase (Leishmania infantum) (UniProt A4I591); experiment: Leishmania infantum Histidine tRNA synthetase (LdHisRS); format: functional; design: scale not given: in the data most compounds retested in dose-response had high values; details: 30 µM
T1 sequence (whole entry): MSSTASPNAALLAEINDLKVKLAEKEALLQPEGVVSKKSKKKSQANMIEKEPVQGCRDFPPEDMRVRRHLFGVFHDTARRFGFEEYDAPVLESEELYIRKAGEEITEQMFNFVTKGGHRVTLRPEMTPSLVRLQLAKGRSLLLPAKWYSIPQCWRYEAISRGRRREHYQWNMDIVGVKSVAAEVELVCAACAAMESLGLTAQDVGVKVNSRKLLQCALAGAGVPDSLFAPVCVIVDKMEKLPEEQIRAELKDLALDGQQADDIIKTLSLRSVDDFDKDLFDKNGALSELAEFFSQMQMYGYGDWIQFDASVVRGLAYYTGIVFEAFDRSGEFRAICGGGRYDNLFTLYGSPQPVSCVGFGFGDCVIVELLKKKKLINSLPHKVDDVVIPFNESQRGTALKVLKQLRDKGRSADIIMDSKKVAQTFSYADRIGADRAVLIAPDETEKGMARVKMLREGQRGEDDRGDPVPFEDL

| SMILES | Percent Effect [%] |
| --- | --- |
| Cc1noc([C@H]2C[C@H]3OCC[C@H]3N(S(=O)(=O)C3CC3)C2)n1 | 13.3 |
| Cc1cc(C)cc(OCCC(=O)NC2CC(=O)N(C)C2)c1 (configuration not stated) | 74.7 |
| COc1ncccc1CN1C[C@@H]2C[C@@H](C(=O)NCC3CC3)N(C)[C@@H]2C1 | 24.8 |
| Cc1cccc(CN2C(=O)CC[C@@H]3[C@H]2CCN3Cc2ccc(C)s2)n1 | 8.03 |
| O=C1[C@H]2CN(C3CCOCC3)C[C@H]2CN1Cc1cccc(F)c1 | 19.7 |
| O=C1CC(c2ccc(C(=O)O)cc2)c2ncn(-c3ccccc3Cl)c2N1 (configuration not stated) | 45 |
| O=C(C1CCC1)N1C[C@@H]2CN(Cc3ccncc3)C(=O)[C@@H]2C1 | 15.8 |
| Cc1n[nH]c(C)c1CN1CC[C@@H]2[C@@H](CCC(=O)N2CCc2c[nH]cn2)C1 | 19.4 |
| CN1CCC/C1=N\S(=O)(=O)c1ccc(NC(=O)c2ccc(F)cc2)cc1 | 15.6 |
| CN(C)C(=O)NC[C@H]1OC[C@@H]2CCN(Cc3ccoc3)C[C@@H]21 | -1.89 |
| CNc1cc2c(nn1)CCN(C(=O)c1ccoc1)C2 | 10.7 |
| CCCn1nc2c(cc1=O)CN(Cc1nc(-c3ccco3)no1)CC2 | 5.5 |
| Cc1oncc1C(=O)N[C@@H]1CN(Cc2ccco2)C[C@@H]2CCCO[C@@H]21 | 4.54 |
| CNC(=O)CN1CCC(CN(C)Cc2ccc(C)cc2C)CC1 | 2.04 |
| CN(CCOCC1CC1)C(=O)Cn1cccc(C(F)(F)F)c1=O | 15.4 |
| COCCN1C(=O)[C@H]2CC[C@@H]1CN(Cc1nnc(C3CC3)o1)C2 | -2.04 |
| COc1ccc(NC(=O)Cn2nc(C)c(C)cc2=O)cc1OC | 7.69 |
| CN(C)CCNC(=O)C1Cc2nc(-c3ccccc3)sc2N1CC1CC1 (configuration not stated) | 20.8 |
| CN(CCCOc1ccccc1)C(=O)CN1CCc2cncnc2C1 | 65.2 |
| Cc1nc(CN2CCO[C@H]3CN(C(=O)c4cccn4C)C[C@H]32)cs1 | 10.5 |
| O=C1[C@H]2CC[C@H](CN(C3CSCCSC3)C2)N1Cc1cscn1 | 11.4 |
| Cc1cccc(S(=O)(=O)N2C[C@H]3C[C@H](C(=O)NCC(C)C)[C@@H](C2)O3)c1 | 12 |
| CCCN(C(=O)COC)c1nc2c(s1)CCc1c-2cnn1C | 80 |

| SMILES | Percent Effect [%] |
| --- | --- |
| Cn1nc2c(cc1=O)CN(Cc1coc(-c3ccc(F)cc3)n1)CC2 | 90.3 |
| Nc1nnc(SCC(=O)c2cc3c(cc2Cl)NC(=O)C3)s1 | 50 |
| COc1cccn(CC(=O)N2CCCC3(CCOCC3)C2)c1=O | 98.9 |
| CC(C)CC(=O)N1CC[C@@H]2[C@H](CC1)N(S(C)(=O)=O)CCS2(=O)=O | 19.2 |
| CCCn1nc2c(cc1=O)CN(Cc1cc(C)no1)CC2 | 69.7 |
| CCn1nc(C)c(CN(CCOC)C(=O)c2cnc(C)nc2O)c1C | 20 |
| O=C([C@@H]1CC[C@@H]2[C@@H](CCN2CCOCc2ccccc2)O1)N1CCCC1 | 16 |
| COc1ccc(-n2cc(CCO)cn2)cc1C | 69.6 |
| Fc1ccc(OCc2noc(CN3CCc4cncnc4C3)n2)cc1 | 61.6 |
| CC(C)Oc1ccccc1C1CC(=O)Nc2nc(N3CCOCC3)sc21 (configuration not stated) | 97.5 |
| Cc1noc([C@@]23CCO[C@@H]2CCN(C(=O)CCC(C)C)C3)n1 | 5.56 |
| CCS(=O)(=O)c1ccc(N2CCC(N)CC2)cc1 | 11.6 |
| O=C1CC[C@]2(CC[C@@H](NC3CCOCC3)CC2)N1Cc1ccccc1 | 7.77 |
| Cc1cc(N2CCN(CCO)CC2)nc(-c2ccncc2)n1 | 20 |
| COCCn1ccc(NC(=O)Nc2ccccn2)n1 | 13.2 |
| N#Cc1cccc(CN2CCN(C(=O)C3CCC3)[C@@H]3CS(=O)(=O)C[C@@H]32)c1 | 23.3 |
| O=C(Nc1cccn(Cc2ccc(F)cc2)c1=O)c1cnc[nH]1 | 27.4 |
| CC1Cc2cc(-c3cncn3CC(=O)NC(C)(C)C)ccc2N1C (configuration not stated) | 31 |
| CO[C@@H]1CC[C@H]2[C@H]1OCCN2C(=O)C1CCOCC1 | 23.1 |
| O=C(CC1CC1)N[C@@H]1CN(Cc2ccco2)C[C@@H]2CCCO[C@@H]21 | 17.1 |
| CCCn1nc2c(cc1=O)CN(CC(=O)N(C)c1nccs1)CC2 | 24.6 |
| Cc1cnc2n(c1=O)CC(C(=O)Nc1cccc3cccnc13)CS2 (configuration not stated) | 67.3 |
| O=C1C[C@H]2[C@@H](CCN2C(=O)c2ccc[nH]2)N1CCN1CCCC1 | 8.06 |

| SMILES | Percent Effect [%] |
| --- | --- |
| Cn1cccc(NC(=O)N2CCC(CSc3ccccc3)C2)c1=O (configuration not stated) | 78.1 |
| CS(=O)(=O)N[C@@H]1COC[C@@H]2CN(Cc3ccoc3)C[C@@H]21 | 6.94 |
| CN1CCN(C(=O)[C@H]2C[C@@H]3CCN(c4ncc(F)cn4)C[C@@H]3O2)CC1 | 7.55 |
| COc1cc(N2C[C@H]3CN(C(=O)c4cnccn4)C[C@H]3C2)ncn1 | 5.26 |
| CCS(=O)(=O)Nc1ccc2c(c1)C1(CCOCC1)CN2C | 51.5 |
| CNC(=O)CN1CC[C@H]2CN(C(=O)c3cc[nH]n3)C[C@H]2C1 | 16.7 |
| Cc1ccnc(N2CCN(C[C@]3(O)CCCN4CCCC[C@@H]43)CC2)c1 | 2.86 |
| Cn1nc2c(cc1=O)CN(Cc1coc(-c3ccccc3)n1)CC2 | 44.7 |
| CN1C[C@@H]2CN(C(=O)NCc3cccc(F)c3)CCC[C@]2(C(=O)O)C1 | 6 |
| Cc1ccc(CN2C[C@H](N(C)Cc3cncnc3)[C@H]3OCCC[C@H]32)o1 | 15.4 |
| CS(=O)(=O)CCOCCNc1cncc(Br)c1 | 53.2 |
| COc1ccc(CC(=O)N2CC[C@@H]3[C@H](CC2)N(C)CCS3(=O)=O)cc1 | 17.1 |
| O=C1COC2(CCN(Cc3ccoc3)CC2)CN1CCn1cccn1 | 21.4 |
| CCS(=O)(=O)c1cccc(C(=O)Nc2cccc3c2C(=O)N(C)C3=O)c1 | 21.5 |
| CCCN1C[C@H]2CC[C@@H]1CN(Cc1ccc(Cn3cccn3)cc1)C2 | 17.5 |
| Cc1cc(C(=O)NCC(C)C)c2c(C3CCCN3)noc2n1 (configuration not stated) | 4.14 |
| Clc1ccc(C2(CNC3=NCCN3)CCCCC2)cc1 | 50 |
| CSCC(C)NS(=O)(=O)c1ccc(C)c(N(C)C)c1 (configuration not stated) | 19.3 |
| CN1CCN(C(=O)c2cc(-c3ccco3)cs2)CC1 | 30 |
| COc1ccc(NC(=O)Cn2nc(C)c(C)cc2=O)cc1 | -0.8 |
| CN1CCCCC12CCN(c1nncs1)CC2 | 6.2 |
| COc1cccc(CNc2cc(C)nc(-c3ccncc3)n2)c1O | 19.2 |
| CCN(CC)C(CNC(=O)c1ccc(S(C)(=O)=O)cc1)c1ccco1 (configuration not stated) | 19.2 |

| SMILES | Percent Effect [%] |
| --- | --- |
| Cc1oncc1C(=O)N1CC[C@H]2[C@@H]1CCC(=O)N2CC1CC1 | 0 |
| COCCN(C)C(=O)Cn1cccc(OC)c1=O | 105 |
| CCn1cc(-c2cc(-c3ccn(C)c3)nc(N)c2C#N)cc1C#N | 10.4 |
| CC(=O)N1CCCCC[C@@H]2[C@@H]1[C@H](c1cccc(F)c1)CN2CCC(N)=O | 13 |
| CCCc1nc(CN2CCOC(CNc3cccnn3)C2)cs1 (configuration not stated) | 69 |
| COCCOc1ccccc1C(=O)N1CCCCC1c1nccs1 (configuration not stated) | 50 |
| COCc1nc2cc(NCc3csc(C)n3)ccc2o1 | 29.5 |
| Cc1cccc(CN2C[C@H]3OC(=O)N(CCCN4CCOCC4)[C@H]3C2)n1 | 22.3 |
| CS(=O)(=O)N1C[C@@H]2CC[C@H](C1)N(C(=O)Cn1ccc3ccccc31)C2 | 11.6 |
| Cc1nnc(NC(=O)NCc2ccc(N3CCNC(=O)C3)cc2)s1 | 39.8 |
| Cc1cc(-c2c(C)c(-c3cnn(C)c3)nc(N)c2C#N)oc1C | 22.4 |
| COc1ccc(C2CC(=O)Nc3c2cnn3C)cc1 (configuration not stated) | 1.91 |
| CC(C)=CCN1CCN(Cc2ncc[nH]2)[C@H]2CS(=O)(=O)C[C@H]21 | 0 |
| C=Cc1cccc(CN2C[C@H]3CC[C@@H]2CN(Cc2c(C)noc2C)C3)c1 | 27.4 |
| CN(C)C(=O)CN1CC[C@H]2CN(S(C)(=O)=O)C[C@@H]2C1=O | 15.5 |
| Cc1cc(C(=O)N2C[C@@H]3CN(S(C)(=O)=O)CCO[C@@H]3C2)c(C)o1 | -1.75 |
| CCOc1ccc(Cl)cc1CNCCCn1ccnc1 | 9.71 |
| CN(CCOc1ccccc1)C(=O)Nc1cccn(C)c1=O | 112 |
| CC(C)NC(=O)[C@@]12CCO[C@@H]1CCN(Cc1ccco1)C2 | 15.1 |
| NCCc1cccc(CN2CCN(c3ccccc3)C(=O)C2)c1 | 55.7 |
| CS(=O)(=O)N1C[C@H](NC(=O)c2ccno2)[C@@H]2OCCC[C@@H]21 | 10 |
| COc1ccc(CN2C[C@@H]3CC[C@H](C2)N(S(C)(=O)=O)C3)cc1 | 10 |
| CCN(Cc1ccc(O)c(C(=O)O)c1)CC1CCCO1 (configuration not stated) | 16.4 |

| SMILES | Percent Effect [%] |
| --- | --- |
| O=c1[nH]nc(CNc2cncc(Br)c2)[nH]1 | 11.1 |
| CC(C)c1nnc(NC(=O)N2CCN(C)CC2c2ccccc2)s1 (configuration not stated) | 4.17 |
| CN(C)CCN1CCO[C@@H]2CN(C(=O)Cc3ccsc3)CC[C@@H]2C1 | 10 |
| Cn1nccc1C(=O)N1C[C@@H]2CC[C@H](Oc3cccc(F)c3)[C@@H]2C1 | 18 |
| CC(=O)N1CC[C@H]2CC(=O)N(C3CC3)CC[C@H]2C1 | 22.2 |
| CNC(=O)CN1CC[C@H]2CN(C(=O)c3cccn3C)C[C@H]2C1 | 2.78 |
| O=C1CCC(C(=O)Nc2cnn(-c3ccccc3Cl)c2)N1 (configuration not stated) | 19.5 |
| CCCn1cc(NC(=O)c2ccc(N(C)CC)cc2)ccc1=O | 31.5 |
| Cc1ncsc1CN1C[C@@H]2COC[C@]2(C(=O)NC2CC(F)(F)C2)C1 | 20 |
| Cc1c(CS(C)(=O)=O)cccc1NC(=O)CC1CCCC1 | 11.7 |
| COc1ncc(-c2c(C#N)c(N)nc3c2CCc2[nH]ccc2-3)cn1 | 95.7 |
| O=C(NCc1cccnc1N1CCc2ccccc2C1)c1cc(=O)[nH][nH]1 | 50 |
| Cc1nccc(C2CN(Cc3ccc(-c4ccccc4C(=O)O)o3)C2)n1 | 12.7 |
| Cc1c(CN2CCOCC2)c(O)n(CCO)c(=O)c1C#N | 47.4 |
| O=C(c1cc(=O)n(-c2ccccc2)[nH]1)N1CCOCC(O)C1 (configuration not stated) | 6.2 |
| CC(=O)N1CC[C@H]2OCC[C@@H](C(=O)Nc3cccnc3C)[C@@H]2C1 | 17.3 |
| Cc1ccc(S(=O)(=O)Nc2ccc(-n3nnn(C)c3=O)cc2)cc1 | 12.2 |
| COc1ccc(C)cc1CN1CCn2cccc2C1C (configuration not stated) | 42 |
| Nc1nc2c(s1)C(c1c(F)cccc1Cl)CC(=O)N2 (configuration not stated) | 90 |
| Cc1noc(C)c1C(=O)N1C[C@@H]2CCCO[C@@H]2[C@H](N(C)C)C1 | 7.96 |
